# Measurements published in PubChem BioAssay AID463173 (ICCB-Longwood Screening Facility, Harvard Medical School, 2010).
# In all, about 52,000 compounds went through this assay and about 4,300 (8.3%) were called active. Rule as the data show it: active = survival mostly below about 52% (no sharp cut-off); inactive = mostly above about 56%. The sample as a whole holds a higher share of actives than the screen did.
# System: DeltatarO mutant
# Test: S. aureus survival, RN4220 and DeltatarO strains – OD600, teichoic acid synthesis inhibitors, primary screen (AID 463173)
# Conditions: S. aureus RN4220 wild type/DeltatarO growth, OD600, 18 h, active compounds read low, screened at 18.75 µg/mL (by protocol)
row,SMILES,survival
1,Cc1ccc(-n2nc(CO)c(C(=O)NC(C)c3ccccc3)n2)cc1C (centres undefined),41% (active)
2,CCN(CC)CC(=O)Nc1ccc(-c2ccc(NC(=O)CN(CC)CC)cc2)cc1,113% (inactive)
3,O=C(NCC(c1cccnc1)N1CCN(c2ccccc2F)CC1)c1ccc(F)cc1 (centres undefined),92% (inactive)
4,CNC(=O)CSc1nnc(NC(=O)Nc2ccccc2)s1,94% (inactive)
5,COc1ccc(OC)c(NS(=O)(=O)c2ccc3[nH]c4c(c3c2)CCCCC4)c1,77% (inactive)
6,COc1ccc(C(=O)NCCn2cc(SCC(=O)Nc3ccc4c(c3)OCCO4)c3ccccc32)cc1,153% (inactive)
7,CCCCOc1ccccc1CC1C(=O)Nc2ccc(Br)cc21 (centres undefined),14% (active)
8,Cc1nc2ccn(Cc3ccco3)c(=O)c2cc1C(=O)NCc1ccccc1F,86% (inactive)
9,O=C(CNC(=O)c1ccccc1Cl)OCc1cc(=O)n2nc(C3CC3)sc2n1,78% (inactive)
10,CC(C)n1nc(CC(=O)O)c2ccccc2c1=O,79% (inactive)
11,O=C(Nc1ccc(OC(F)(F)F)cc1)NC1COc2ccccc2C1 (centres undefined),0% (active)
12,CCOC(=O)c1cc2occc2n1C(C)C(=O)OCC (centres undefined),80% (inactive)
13,COc1ccc(CCNC(=O)Cn2nc(-c3ccc(Cl)cc3)ccc2=O)cc1OC,75% (inactive)
14,CC(C)(C)n1cnc2cc(NS(=O)(=O)c3ccccc3)ccc21,86% (inactive)
15,COc1cccc(-c2cc(C(=O)NCc3ccc(F)cc3)no2)c1,30% (active)
16,COc1ccc(C(C)=O)cc1CSc1nc(NCCc2ccccc2)c2ccccc2n1,60% (inactive)
17,O=c1n(Cc2cccc(F)c2)c2ccccc2c2nc(-c3ccccc3)nn12,33% (active)
18,O=C(NCCc1nc2ccccc2[nH]1)c1ccc(F)cc1,81% (inactive)
19,CCC(Sc1nncn2c1cc1occc12)C(=O)Nc1ccc(C)c(Cl)c1 (centres undefined),36% (active)
20,CCCCCn1c(CCCNC(=O)c2cccc(C)c2)nc2ccccc21,51% (inactive)
21,COc1ccc(/C=C/C(=O)Nc2sc3c(c2C(N)=O)CCC(C)C3)cc1OC (centres undefined),34% (active)
22,CCOc1ccc(-n2c(SCC(=O)Nc3ccccc3OC)nc3c(oc4ccccc43)c2=O)cc1,69% (inactive)
23,COc1cn(CC(=O)Nc2c(C)cc(C)cc2C)c(CN2CCCCC2)cc1=O,98% (inactive)
24,CCc1ccc(C2c3c(-c4ccccc4O)n[nH]c3C(=O)N2Cc2cccnc2)cc1 (centres undefined),34% (active)

row,SMILES,survival
1,Cc1ccccc1NC(=O)c1c(C)oc2ccc(O)c(CN3CCCC(C)C3)c12 (centres undefined),108% (inactive)
2,CC(=O)c1ccc(Nc2nc3ccccc3nc2-n2nc(C)cc2C)cc1,44% (active)
3,Fc1ccc(CNCc2ccccc2)cc1,99% (inactive)
4,Cc1ccc(CNC(=O)CCN2C(=O)COc3ccc(C)cc32)cc1,50% (active)
5,COc1ccc(OC)c(NC(=O)CSc2cn(CC(=O)N3CCOCC3)c3ccccc23)c1,91% (inactive)
6,CS(=O)(=O)c1ccccc1-c1nnc(NC(=O)c2ccc3c(c2)OCCO3)o1,-4% (active)
7,COc1cccc(-c2cn3c(n2)sc2cc(C(=O)NCc4cccs4)ccc23)c1,57% (inactive)
8,CCOCCCNC(=O)C(c1ccc(OC)cc1)N(Cc1ccc2c(c1)OCO2)C(=O)c1ccc(NC(C)=O)cc1 (centres undefined),50% (inactive)
9,O=C(Nc1ccc(Cl)c(Cl)c1)N1CCC(c2ccccc2)C1 (centres undefined),81% (inactive)
10,O=C(c1cc2ccc3cccnc3c2[nH]1)N1CCN(c2ccc(Cl)cc2)CC1,84% (inactive)
11,Cc1ccc(S(=O)(=O)N2CC=C(c3ccc(F)cc3)CC2)cc1,87% (inactive)
12,Cc1ccc(NC(=O)C(C)Sc2nc(=O)cc(N)n2-c2cccc(C)c2)cc1 (centres undefined),59% (inactive)
13,O=C(CCCCn1c(=O)c2ccccc2n(Cc2ccc(F)cc2Cl)c1=O)NCCc1ccc(Cl)cc1,72% (inactive)
14,CCOCCn1ccc2c(OCC(=O)Nc3cccc(F)c3)cccc2c1=O,91% (inactive)
15,Cc1ccc(NC(=O)c2ccc(CNS(=O)(=O)c3ccc4c(c3)C(C)(C)C(=O)N4C)cc2)cc1C,62% (inactive)
16,COc1ccccc1CNC(=O)c1cc(S(=O)(=O)N2CCCCCC2)cn1C,113% (inactive)
17,Cc1nn(C(=O)c2ccc(Br)cc2)c(C)c1Sc1ccccc1,2% (active)
18,COc1ccc2c(c1)c1c(c(=O)n(-c3ccccc3)c(=O)n1CC(=O)NCc1ccc(C)cc1)n2C,83% (inactive)
19,COc1ccc(C(=O)NCc2cn3ccc(C)cc3n2)cc1,96% (inactive)
20,COc1ccc(C(=O)N(Cc2cc(OC)c(OC)c(OC)c2)CC2CCCO2)cc1 (centres undefined),48% (inactive)
21,CC(=O)c1ccc(NS(=O)(=O)c2cccc(S(=O)(=O)c3ccc(Cl)cc3)c2)cc1,124% (inactive)
22,COc1cc(OC)cc(C(=O)Nc2ccccc2-c2nc3ccccc3s2)c1,17% (active)
23,Cc1ccc(NC(=O)Nc2ccc3snnc3c2)cc1C,66% (inactive)
24,C/C(=N\NC(=O)c1ccco1)c1ccc(C)o1,80% (inactive)

row,SMILES,survival
1,CCOc1ccccc1NC(=O)CN1C(=O)CC(c2ccc(C)c(C)c2)=Nc2ccccc21,74% (inactive)
2,CCc1cccc(C)c1NC(=O)C1CCN(c2nn3c(=O)cc(C)nc3s2)CC1,119% (inactive)
3,CCOc1ccccc1NC(=O)C(c1ccccc1)N1Cc2ccccc2C1=O (centres undefined),96% (inactive)
4,CCc1ccc(NC(=O)c2ccc3oc(=O)n(Cc4ccccc4)c3c2)cc1,6% (active)
5,Cc1nnc(N2CCN(C(=O)NC(C)C)CC2)c2nn(-c3ccccc3)c(C)c12,72% (inactive)
6,CCCCc1c(C)[nH]c2ccccc2c1=O,83% (inactive)
7,Cc1ccc(NC(=O)Nc2nnc(SCC(=O)Nc3ccc(F)cc3F)s2)cc1,102% (inactive)
8,COc1ccccc1N1CCN(c2cc(N3CCCC3)nc(C)n2)CC1,98% (inactive)
9,COc1ccc(OC)c(NC(=O)c2nc(SCc3ccc(F)cc3)ncc2Cl)c1,77% (inactive)
10,C=CCc1cccc2cc(NC(C)=O)c(=O)oc12,76% (inactive)
11,N#C/C(=C\c1ccc(-c2cccc(Cl)c2)o1)C(N)=O,99% (inactive)
12,CCCc1nnc(NC(=O)c2cc(=O)c3cc(C)c(C)cc3o2)s1,35% (active)
13,O=C(Nc1cccc(C(F)(F)F)c1)c1cccs1,95% (inactive)
14,C=Cn1cccc1C(=O)O,83% (inactive)
15,Nc1nonc1-c1nc2ccccc2n1CC(=O)Nc1cccc(C(F)(F)F)c1,95% (inactive)
16,CCOc1ccc(NC(=O)Cn2ccn3nc(-c4ccc(OC)c(OC)c4)cc3c2=O)cc1,102% (inactive)
17,Cc1ccc(N2CCN(c3nc4ccccc4n4nnnc34)CC2)c(C)c1,105% (inactive)
18,O=C1CSC(=S)N1C1CCS(=O)(=O)C1 (centres undefined),97% (inactive)
19,CCN(C1CCCCC1)S(=O)(=O)c1ccc(S(=O)(=O)NC2CC2)cc1,90% (inactive)
20,CC(C)(C)C(=O)Cn1c(=O)n(-c2ccccc2)c(=O)c2c3c(sc21)CCC3,80% (inactive)
21,CCOC(=O)c1cnc2ccccc2c1NCC(C)O (centres undefined),89% (inactive)
22,O=C(Cn1nc(-c2ccc(Cl)cc2)c2ccccc2c1=O)Nc1cccc(C(F)(F)F)c1,34% (active)
23,CCOc1ccc(C2C(=O)N(C3CCCCCC3)CC(=O)N2Cc2ccc(C)cc2)cc1OC (centres undefined),96% (inactive)
24,CCOc1ccccc1C1Nc2ccccc2-c2nnc(SCc3ccccc3)nc2O1 (centres undefined),44% (active)

row,SMILES,survival
1,COc1ccccc1NC(=O)CN1C(=O)C(c2ccc(F)cc2)=NC12CCCCC2,72% (inactive)
2,Cc1ccccc1NC(=O)Nc1nnc(N(C)Cc2ccccc2)s1,85% (inactive)
3,CCCCn1c(=N)n(CCOc2ccccc2OC)c2ccccc21,56% (inactive)
4,Cc1c(NC(=O)c2cc(-c3ccc(F)cc3)on2)c(=O)n(-c2ccccc2)n1C,72% (inactive)
5,COc1cc(OC)c(NC(=O)Nc2ccccc2OCc2cc(=O)n3cc(C)ccc3n2)cc1Cl,103% (inactive)
6,CCc1cc2c(cc3c(=O)n(CC(=O)NC4CCC(C)CC4)ncn32)s1 (centres undefined),91% (inactive)
7,CC(C)c1ccc(NC(=O)N2CCN(c3ccc(Cl)c(Cl)c3)CC2)cc1,87% (inactive)
8,CC(C)(C)c1ccc(OCC(=O)N(Cc2ccco2)Cc2ccccc2F)cc1,78% (inactive)
9,Cc1c(CCNC(=O)c2ccc(Br)o2)sc2nc(-c3ccc(Cl)cc3)nn12,75% (inactive)
10,Cc1ccc2nc(N(Cc3cccnc3)C(=O)CCS(=O)(=O)c3ccccc3)sc2c1,67% (inactive)
11,Cc1cccc(N2CCN(C(=O)c3nn(C)c4c3CS(=O)(=O)c3ccccc3-4)CC2)c1C,67% (inactive)
12,CCOC(=O)c1cnc2c(ccc3ccccc32)c1Nc1ccccc1O,69% (inactive)
13,COc1ccc(C2=NN(CC(=O)NCCCN(C)c3ccccc3)C(=O)CC2)cc1,116% (inactive)
14,O=C(Nc1ccc(Cl)cc1)N1CCN(c2ccc3nnc(-c4ccc(F)cc4)n3n2)CC1,68% (inactive)
15,Cc1cccn2cc(-c3cccc(NS(=O)(=O)c4ccc(Cl)c(Cl)c4)c3)nc12,101% (inactive)
16,O=C(COc1ccccc1)Nc1c(Cl)ccc2nsnc12,74% (inactive)
17,CCc1ccc(Cn2nnc(C(=O)Nc3ccc(C)cc3)c2N)cc1,133% (inactive)
18,COc1c(C)cccc1C(=O)Nc1cccc2ccc(C)nc12,-1% (active)
19,COc1ccc(O)c(-c2cn[nH]c2-c2cccs2)c1,89% (inactive)
20,CCC1CN(C(=O)N2CCC(C(=O)Nc3ccccc3F)CC2)c2ccccc2O1 (centres undefined),74% (inactive)
21,COc1ccccc1C(=O)N(Cc1nc(-c2cccc(C)c2)no1)C(C)C,62% (inactive)
22,Cc1cccc(-c2nc(CCNC(=O)Cc3ccccc3)cs2)c1,17% (active)
